# Sampled rows, rich in hits. Any-hit rate of the full collection: about 8.3%.
# FMDV inh – High Throughput Screening for Foot and Mouth Disease Virus Antivirals | FMDV antiviral cell-based qHTS | Potency, µM (top dose mostly 57.9 µM), without a hit: at the top dose activity change, negative = inhibition, hits mostly inhibitors | actives 1.2% (n = 410,000); calls by dose curve; tested in HEK293T cells; also: read-out not given here; potency is read from the fitted curve at half-maximal effect; nearly all actives have a fitted effect of over 45% in size
# HCMV antiviral – qHTS Assay for inhibitors of the human cytomegalovirus (HCMV). HFF cells, HCMV-luciferase reporter, 72 h; hits give low values. activity change, negative = inhibition, % at 57.5 µM. actives 4.5% (n = 410,000). AID 1259415, 2018; in the data active = activity change below about -60%; inconclusive = no clear call, values can overlap the other calls; inactive = above about -39%
#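 Steps: HFFs plated, 16 h 37C; compounds added; HCMV-luciferase added to MOI 1 PFU/cell; 72 h 37C; OneGlo reagent, 5 min room temperature; luminescence read, normalized to controls.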
# Lassa entry inh – qHTS for Inhibitors of binding or entry into cells for Lassa Virus; Lassa virus pseudotype entry inhibition, cell reporter; actives 1.2% (n = 300,000); Potency, µM (highest dose often 37.9 µM), inactives show at the top dose activity change, negative = inhibition, most hits filed as inhibitors; calls by dose curve; tested in HEK293 cells; also: potency is read from the fitted curve at half-maximal effect; nearly all actives have a fitted effect of over 50% in size
# MARV entry inh – qHTS for inhibitors of binding or entry into cells for Marburg Virus; Marburg virus pseudotyped entry inhibition, cell reporter; Potency, µM (series often up to 37.8 µM), for the others: at the highest dose activity change, negative = inhibition, actives largely listed as inhibitors; actives 1.8% (n = 300,000); AID 540276, 2011; calls by dose curve; tested in HEK293 cells; also: potency is read from the fitted curve at half-maximal effect
# FBPA Giardia inh – qHTS Assay for Inhibitors of Fructose-1,6-bisphosphate Aldolase from Giardia Lamblia | Potency, µM (top dose mostly 59.6 µM), inactives show top-dose activity, negative = inhibition, actives largely listed as inhibitors | purified Giardia FBPA | actives 0.71% (n = 290,000) | AID 2451, 2010 | A8B2U2; also: potency is read from the fitted curve at half-maximal effect; nearly all actives have a fitted effect of over 55% in size
# Target sequence (A8B2U2 whole entry, looked up): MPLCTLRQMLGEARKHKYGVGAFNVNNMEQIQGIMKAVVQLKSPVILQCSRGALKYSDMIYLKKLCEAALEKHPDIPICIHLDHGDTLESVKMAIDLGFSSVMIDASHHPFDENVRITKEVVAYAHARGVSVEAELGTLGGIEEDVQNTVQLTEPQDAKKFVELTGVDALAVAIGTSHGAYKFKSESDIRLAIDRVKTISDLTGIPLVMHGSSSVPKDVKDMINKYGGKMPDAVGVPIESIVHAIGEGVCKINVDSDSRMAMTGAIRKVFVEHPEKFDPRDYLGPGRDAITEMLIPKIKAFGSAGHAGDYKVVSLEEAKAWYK
#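 Giardia FBPA (40 nM reagent) was preincubated 10 min at RT with compound (up to 57.5 uM final), then substrate plus GAPDH/TPI/NAD/arsenate coupling system with diaphorase/resazurin was added; resorufin fluorescence (525/598 nm) was read after 20 min.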
# HCV inh – qHTS Assay for Inhibitors of Hepatitis C Virus (HCV); AID 651820, 2012; Huh7.5.1 HCVcc-Cre infection, luciferase reporter, 44 h; actives 3.4% (n = 340,000); Potency, µM (doses to about 41.8 µM), for the others: at the highest dose activity change, negative = inhibition, usual class: inhibitors; also: potency is read from the fitted curve at half-maximal effect
#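 Seed cells (1,000/well) for 4 h; treat with compound and infect with HCVcc-Cre, moi about 0.5. Incubate 44 h, then detect luciferase activity.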
# An asterisk follows results filed as active; ? = inconclusive; / = no result shown; [ ] = remark or other dose. Unless noted, calls follow the shape of the dose curve; as a rule, active = well fitted curve in the direction sought with a large enough effect; inconclusive = small, poorly fitted or top-dose-only effect, or another doubt; inactive = no such curve, though single readings can be large; an effect the other way counts as inactive or inconclusive. % is scaled to controls: 0 for no effect and ±100 for the full control effect.
SMILES,FMDV inh,HCMV antiviral,Lassa entry inh,MARV entry inh,FBPA Giardia inh,HCV inh
CC(C)CNC(=O)c1cc([N+](=O)[O-])ccc1N1CCOCC1,-17%,48,2%,3%,7%,6%
COC(=O)C[C@@](O)(CCC(C)(C)O)C(=O)O[C@@H]1C(OC)=C[C@]23CCCN2CCc2cc4c(cc2[C@@H]13)OCO4,/,/,/,/,-3%,/
O=[N+]([O-])c1cc([N+](=O)[O-])c(Oc2cc(Cl)cc(Cl)c2)cc1NN1CCCCC1,-19%,-78*,/,/,/,3%
COC(=O)C1=C(c2ccc(Cl)c(C(F)(F)F)c2)C[C@@H]2CC[C@H]1N2C(=O)N1CCCC1,?,-28,/,/,/,32µM*
C=C(C)CNC(=O)c1ccc2nc(Cc3ccc(OC)cc3)oc2c1,16%,103,6.3µM*,-17%,-1%,6%
Nc1ccc2ncccc2c1N,-8%,-36,-20%,?,?,?
Cc1onc(-c2ccc(Cl)cc2)c1-c1ccnc(SCC(=O)Nc2cc(Cl)cc(Cl)c2)n1,-16%,-15,?,7.9µM*,-5%,16µM*
Cn1nccc1C(=O)NCC1CCC2(CCN(Cc3cccc4ncccc34)CC2)O1 (stereo unspecified),-6%,/,/,/,/,/
COc1ccc(CCNC(=O)Cn2c(=O)cc(C(F)(F)F)c3c(C)nn(C)c32)cc1OC,-10%,10,26%[46.1 µM],/,/,/
CC(C)Oc1ccc(C(=O)NCC2Cc3cc(F)cc(-c4cnccn4)c3O2)cc1 (stereo unspecified),0%,/,/,/,/,/
CCn1c(CCNC(=O)c2ccc(Cl)c(Cl)c2)nnc1SCCOc1ccc(OC)cc1,40µM*,-65*,7%,-25%,11%,-19%
COc1ccc(-c2nc(Cn3c(SCc4ccc(F)cc4)nc4cccnc43)c(C)o2)cc1,-20%,-4,-13%[46.1 µM],/,/,/
Cc1ncc2c(c1CNC(=O)c1cncs1)CCN(C(=O)c1cc(F)c(F)cc1F)C2,-4%,/,/,/,/,/
CCOC(=O)c1cc(-c2ccc(N3CCOCC3)cc2)nn1-c1ccccc1,?,13,?,?,2%,?
O=C1CSc2ccc(C(=O)Nc3cccc(S(=O)(=O)Nc4ccc(Br)cc4)c3)cc2N1,-29%,-91*,/,/,-8%,10µM*
Cn1c(CS(=O)Cc2c(Cl)cccc2Cl)nnc1SCc1ccc(Cl)cc1 (stereo unspecified),-3%,-12,6%,-16%,-1%,-18%
Cc1ccc(F)cc1CNC(=O)c1cc(COc2ccc3ncccc3c2)on1,25µM*,-96*,?,?,-2%,2.8µM*
COc1ccc(CNC(=O)c2cc(-c3ccc(OC)c(OC)c3)nc3n[nH]c(-c4ccc(C)cc4)c23)cc1,-19%,-97*,-16%[46.1 µM],/,/,/
O=C(NCCc1nc2ccccc2n1Cc1ccc(F)cc1)c1ccco1,-9%,-12,-7%[46.1 µM],-18%[46.1 µM],/,/
CS(=O)(=O)N(CC(=O)N1CCN(Cc2ccc3c(c2)OCO3)CC1)Cc1ccc(Cl)cc1,?,-84*,9.2µM*,0%,-1%,13µM*
C=CCN=c1scc(-c2ccc(F)cc2)n1/N=C/c1ccccn1,0%,-85*,?,?,0%,?
CCNc1ncc2ncc(=O)n(C3CC3)c2n1,-1%,/,/,/,0%,/
Cc1ccc(C(C[N+](=O)[O-])c2c(-c3ccccc3O)[nH][nH]c2=O)cc1 (stereo unspecified),?,-75*,-1%,?,-21%,2%
CCOC(=O)CN1C(=O)[C@]2(OCCC=C[C@@H]2C)c2cc(OC)ccc21,/,/,/,13%[14.2 µM],/,/
COc1ccc(CCn2c(O)c(C=Nc3ccc(NC(C)=O)cc3)c(=O)[nH]c2=O)cc1OC,-17%,34,-18%[46.1 µM],?,4%,11%
SMILES,FMDV inh,HCMV antiviral,Lassa entry inh,MARV entry inh,FBPA Giardia inh,HCV inh
Cc1ccc(C(=O)Oc2csc(=S)n2C(=O)c2ccc(C)cc2)cc1,/,-62*,-15%,5%,20%,11%
CN(C)c1nc(C=C(C#N)C#N)c(Cl)n1-c1ccc(F)cc1,14µM*,-97*,?,?,-4%,?
Cc1ccc2c(c1)C(C1(O)C(=O)N(Cc3ccccc3)c3ccccc31)C(=O)N2C (stereo unspecified),/,3,/,/,/,/
CN(Cc1ccccn1)C(=O)c1cc(COc2ccc(F)c(F)c2)on1,3%,-93*,/,/,/,/
O=C(CCN1C(=O)C2C3C=CC(C4CC34)C2C1=O)Oc1cccc2cccnc12 (stereo unspecified),-26%,-95*,-20%,16µM*,?,?
COC(=O)C1=C(C)N(Cc2ccccc2)C(=NCC2CC2)NC1c1cccc(C(F)(F)F)c1 (stereo unspecified),/,/,/,11%[14.2 µM],/,/
Cc1ccc2[nH]c3c(Cl)ncnc3c2c1,-5%,9,4%,-20%[46.1 µM],-7%,-6%
CC1CCc2c(sc3nc(-c4cc5ccccc5oc4=O)nc(Cl)c23)C1 (stereo unspecified),-3%,19,16%[46.1 µM],23%[46.1 µM],/,/
COC(=O)c1ccccc1NC(=O)c1ccccc1OC,-23%,8,-12%,-11%,4%,11µM*
CCCc1cc(=O)n2[nH]cc(-c3ccc(Cl)cc3)c2n1,?,-96*,?,?,6%,?
COc1ccccc1NC(=O)COc1ccccc1C(=O)c1cnn(-c2ccccc2)c1,57%,22,/,-5%,-2%,-28%
O=C(Cn1cc(C(=O)c2ccccc2)c2ccccc21)Nc1ccc(Br)cc1,0%,-35,-20%[46.1 µM],?,/,/
Cc1cccc(-c2noc(-c3ccc(N4CCOCC4)c([N+](=O)[O-])c3)n2)c1,1%,-23,3%[46.1 µM],?,/,/
O=C(NCCc1ccccc1)c1ccc2c(c1)OCCO2,1.8µM*,-79*,0.35µM*,0.45µM*,/,22%
COc1ccc(Nc2cc(C(=O)NC3CCC(C)CC3)c3ccccc3n2)cc1OC (stereo unspecified),26%,48,8%[46.1 µM],7%[46.1 µM],/,/
